The values that follow come from PubChem BioAssay (NCATS).

A short description of assay [1]: Quantitative High-Throughput drug screen in 47 multiple myeloma cell lines against the NCATS MIPE library collection: PE2_PLB cell viability assay (AID 1919869). Note: nearly all actives have a fitted effect of over 35% in size. Note: potency is the fitted concentration of half-maximal effect. Summed up:
(§1)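 Cells were exposed to library compounds for 48 hours, after which ATP was measured by CellTiter-Glo. Signal was taken as median relative luminescence units.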

A short description of assay [2]: Quantitative High-Throughput drug screen in 47 multiple myeloma cell lines against the NCATS MIPE library collection: PCM6_Riken cell viability assay (AID 1919870). Note: nearly all actives have a fitted effect of over 30% in size. Note: potency is the fitted concentration of half-maximal effect. The procedure, abridged:
as §1

Assay [3] can be described thus: Quantitative High-Throughput drug screen in 47 multiple myeloma cell lines against the NCATS MIPE library collection: OPM2_DSMZ cell viability assay (AID 1919872). Note: nearly all actives have a fitted effect of over 30% in size. Note: potency is the fitted concentration of half-maximal effect. The procedure, abridged:
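Myeloma cells (500 per well) were exposed to MIPE 4.0 compounds by pin transfer and incubated 48 hours at 37C, 5% CO2. Viability was read as ATP by CellTiter-Glo luminescence, normalised to DMSO (100%) and media-only (0%) wells.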

Assay [4] in a line: qHTS drug screen for cell cycle checkpoint inhibitors in PARPi-resistant BRCA-mutant ovarian cancer cell lines. (AID 1963452; calls by dose curve; note: potency is the fitted concentration of half-maximal effect). The conditions noted are these: PEO1/OlaR viability, CellTiter-Glo luminescence, 96 h; for Z-AUC: stronger effect = lower value. Summed up: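 PEO1, PEO4 and PEO1/OlaR ovarian cancer cells, 600 per well, exposed 96 h at 37C to a dilution series. Viability read by CellTiter-Glo luminescence, normalized to DMSO and empty wells; activity summarized as Z-AUC.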
For orientation: qHTS replaces the single test concentration by a dilution series.

The nature of assay [5]: Quantitative High-Throughput drug screen in 47 multiple myeloma cell lines against the NCATS MIPE library collection: RPMI8226_ATCC cell viability assay (AID 1919871). Note: potency is the fitted concentration of half-maximal effect; nearly all actives have a fitted effect of over 30% in size. Summed up: as §1
The nature of assay [6]: Quantitative High-Throughput drug screen in 47 multiple myeloma cell lines against the NCATS MIPE library collection: KMS11_JCRBsus cell viability assay (AID 1919873). Note: nearly all actives have a fitted effect of over 50% in size. Note: potency is the fitted concentration of half-maximal effect. The procedure, abridged:
as §1

Assay [7] can be described thus: Quantitative High-Throughput drug screen in 47 multiple myeloma cell lines against the NCATS MIPE library collection: KMS28BM_JCRB cell viability assay (AID 1919874). Note: nearly all actives have a fitted effect of over 35% in size. Note: potency is the fitted concentration of half-maximal effect. Summed up:
as §1

Assay [8] can be described thus: qHTS for identification of novel therapeutic agents for treatment of microphthalmiaassociated transcription factor (MiT) renal cell carcinoma (RCC) (AID 1963991). The conditions noted are these: CellTiter-Glo, 48 h, stronger effect = lower value. The procedure, abridged:
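Three TFE3-fusion RCC lines (UOK109, UOK124, UOK145), 500 cells/well in complete medium, were treated with MIPE 4.0 compounds for 48 hours at 37 C. Viability was by CellTiter-Glo luminescence, normalized to DMSO (100%) and empty wells (0%); curves fitted over 11 concentrations.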

Assay [9] can be described thus: qHTS profiling for inhibitors of Plasmodium falciparum proliferation (AID 504749).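 Note: 0% = DMSO vehicle and full inhibition = artemisinin control; nearly all actives have a fitted effect of over 60% in size.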 The conditions noted are these: P. falciparum in erythrocytes, SYBR Green DNA, 72 h; at 12.8 µM (top of the series); parasite line A. Summed up:
(§2)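 Each compound contacts P. falciparum-infected red blood cells for 72 h at 37 C; lysis buffer (Tris, EDTA, saponin, Triton X, SYBR Green I) is added and fluorescence measured next morning; values normalized to controls.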

For assay [10], the system named is 3D7. Described as above. The conditions noted are these: P. falciparum in erythrocytes, SYBR Green DNA, 72 h; series mostly up to 28.7 µM. The procedure, abridged: as §2
Assay [11] relates to 7G8. The assay is described as above. The conditions noted are these: P. falciparum in erythrocytes, SYBR Green DNA, 72 h; series mostly up to 28.7 µM. Summed up: as §2
In assay [12] the test system is AA1029. The description is as above. The conditions noted are these: P. falciparum in erythrocytes, SYBR Green DNA, 72 h; series mostly up to 28.7 µM. Summed up:
as §2

The subject of assay [13] is AS120. The description is as above. The conditions noted are these: P. falciparum in erythrocytes, SYBR Green DNA, 72 h; series mostly up to 28.7 µM. Summed up: as §2
Assay [14] has as its system ATS189. The assay is described as above. The conditions noted are these: P. falciparum in erythrocytes, SYBR Green DNA, 72 h; series mostly up to 28.7 µM. The procedure, abridged:
as §2

Assay [15] relates to ATS95. The description is as above. The conditions noted are these: P. falciparum in erythrocytes, SYBR Green DNA, 72 h; series mostly up to 28.7 µM. Summed up: as §2
In assay [16] the test system is C2A. Described as above. The conditions noted are these: P. falciparum in erythrocytes, SYBR Green DNA, 72 h; series mostly up to 28.7 µM. The procedure, abridged: as §2
Assay [17] deals with CP185. The description is as above. The conditions noted are these: P. falciparum in erythrocytes, SYBR Green DNA, 72 h; series mostly up to 28.7 µM. Summed up: as §2
In assay [18] the test system is CP191. The assay is described as above. The conditions noted are these: P. falciparum in erythrocytes, SYBR Green DNA, 72 h; series mostly up to 28.7 µM. The procedure, abridged:
as §2

Assay [19] has as its system CP192. Described as above. The conditions noted are these: P. falciparum in erythrocytes, SYBR Green DNA, 72 h; series mostly up to 28.7 µM. The procedure, abridged:
as §2

The test system of assay [20] is CP194. Described as above. The conditions noted are these: P. falciparum in erythrocytes, SYBR Green DNA, 72 h; series mostly up to 28.7 µM. The procedure, abridged: as §2
[21] abbreviates: measured here: PEO1 parental Z-AUC.

SMILES strings stand for the structures. Records with an inconclusive call do not appear. Active and inactive are the calls of the source. Unless noted, calls come from the whole dose curve; as a rule, active = well fitted curve in the direction sought with a large enough effect; inconclusive = small, poorly fitted or top-dose-only effect, or another doubt; inactive = no such curve, though single readings can be large; an effect the other way counts as inactive or inconclusive.

For `O=C(NCCCNc1nc(Nc2cccc(NC(=O)N3CCCC3)c2)ncc1I)c1cccs1`, the Potency in assay [1] is 1.18 µM (active); in assay [2], 5.26 µM (active); in assay [3], 16.6 µM (active). In addition, the Z-AUC is 1.15 (inactive) in assay [4], 1.02 in assay [4] (setting [21]) and 0.426 in assay [4] (measured here: PEO4 Z-AUC).
On to `CCn1cc(-c2ccnc3[nH]c(-c4cccc(CN(C)C)c4)cc23)c(-c2ccc(NC(=O)N(C)C)cc2)n1`, for which the Potency in [1] was 11.8 µM (active); in assay [2], 9.35 µM (active); in [5], 14.8 µM (active); in assay [6], 0.833 µM (active); in [4], 2.45 µM (active). In addition, the results for the Z-AUC in assay [4] (setting [21]) and in assay [4] (measured here: PEO4 Z-AUC) were -1.7 and -1.88, respectively.
As for `CN(C)CCCN=c1c2ccccc2n(C)c2[nH]c(=O)n(C)c(=O)c12`, the Potency in assay [1] was 16.6 µM (active); in [2], 14.8 µM (active); in [3] it was 20.9 µM (active); in assay [6], 14.8 µM (active); in [7], 16.6 µM (active). For the same molecule, the figures for the Z-AUC in assay [4], in [4] (setting [21]) and in assay [4] (measured here: PEO4 Z-AUC) were 0.193 (inactive), 1.79 and 1.54, respectively.
For `Nc1ccc(S(=O)(=O)Nc2ncccn2)cc1`, the Potency result in [1], in assay [2], in [3], in [6], in assay [7] and in [10] was “inactive” throughout. The Potency entry in [11], in assay [12], in assay [13], in assay [14], in assay [15] and in assay [16] was “inactive” in each case. For the same molecule, the Potency result in [17], in [18], in [19] and in assay [20] was “inactive” throughout. For the same molecule, the z-score in assay [8] (TFE3-RCC UOK109 viability, measured here: UOK109 Z-AUC) was -0.287; in [8] (TFE3-RCC viability, measured here: UOK124 Z-AUC), 0.624; in [8] (TFE3-RCC viability, measured here: UOK145 Z-AUC), -0.336. Besides, in assay [9], the activity, negative = inhibition was 8.9% (inactive).
As for `CCOC(=O)C1=C(C)NC2=C(C(=O)CC(C)(C)C2)C1c1ccc(-c2ccccc2)cc1` (centres undefined), the Potency in assay [1] is 20.9 µM (active); in [2], 20.9 µM (active); in assay [5], 23.5 µM (active); in assay [6], 18.7 µM (active). Also, the Z-AUC in assay [4] is 0.483 (inactive); in assay [4] (setting [21]), 0.756; in assay [4] (measured here: PEO4 Z-AUC) it was 0.977.
On to `CC1(C)CC(=O)c2c(C(F)(F)F)nn(-c3ccc(C(N)=O)c(NC4CCC(OC(=O)CN)CC4)c3)c2C1` (centres undefined), for which the Potency in assay [1] was 0.209 µM (active); in assay [2], 0.0743 µM (active); in assay [3], 0.296 µM (active); in assay [6], 0.118 µM (active); in [7], 0.187 µM (active). Also, the Z-AUC in assay [4] is -1.29 (inactive); in [4] (setting [21]), -0.877; in assay [4] (measured here: PEO4 Z-AUC), -0.312.
Consider `Cc1c(CN2CCN(S(C)(=O)=O)CC2)sc2c(N3CCOCC3)nc(-c3cnc(N)nc3)nc12`, for which the Potency in assay [1] was 0.0372 µM (active); in assay [2], 0.418 µM (active); in [5], 0.0166 µM (active). The results for the Z-AUC in assay [4], in assay [4] (setting [21]) and in assay [4] (measured here: PEO4 Z-AUC) were 0.0284 (inactive), 0.564 and 0.402, respectively.
Consider `CCCCN1CCC(CNC(=O)c2c3n(c4ccccc24)CCCO3)CC1`, for which the Potency was 11.8 µM (active) in [1], 3.32 µM (active) in assay [2] and 13.2 µM (active) in assay [6].
Consider `COc1ccc(C=Cc2cc(OC)c(OC)c(OC)c2)cc1O`, for which the Potency entry in assay [1], in [2], in assay [6] and in assay [7] was “inactive” each time.
